Drawing on PMC7819943, “Rice protein-binding microarrays: a tool to detect cis-acting elements near promoter regions in rice”, this text covers binding signal for 54 sequences.

Over roughly 39,000 sequences, “fluorescence intensity (a.u.)” has its median near 4,300; the highest 2% begin near 39,000. The sample holds the highest values, similar sequences and a random draw of the others, so the mix is not that of the screen.

The assay deals with T1, OsSMF1 (Oryza sativa, UniProt Q6ZLB0 1-436).
T1 sequence: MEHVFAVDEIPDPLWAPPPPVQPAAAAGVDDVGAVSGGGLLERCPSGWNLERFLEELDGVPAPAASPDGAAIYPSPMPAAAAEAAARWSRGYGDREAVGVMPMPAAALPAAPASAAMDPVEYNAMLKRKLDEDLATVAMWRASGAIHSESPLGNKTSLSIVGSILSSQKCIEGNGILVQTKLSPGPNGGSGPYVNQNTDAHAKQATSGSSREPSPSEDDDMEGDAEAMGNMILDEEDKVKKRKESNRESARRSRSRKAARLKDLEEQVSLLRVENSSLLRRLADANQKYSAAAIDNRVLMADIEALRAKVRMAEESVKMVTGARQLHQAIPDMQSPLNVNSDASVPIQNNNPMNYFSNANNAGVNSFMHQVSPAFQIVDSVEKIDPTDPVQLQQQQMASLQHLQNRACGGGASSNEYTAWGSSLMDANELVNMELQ
The assay can be described thus: protein-binding microarray (RPBM); PBS, 2% BSA, 51.3 ng/ul salmon testes DNA, 50 uM zinc acetate, 200 nM TF, 25 C, 1 h; high values mean tight binding. Conditions: protein: recombinant; tags: N-terminal polyhistidine and DsRed monomer fusion (pET32a); chain copies: 2; label: CyDye5-dUTP incorporated in the synthesized complementary strand; 3' TTTTT single-stranded linker to array surface; dsDNA, one strand shown. The method in brief:
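The binding signal is fluorescence intensity per feature, in arbitrary units, read on an Axon 4000B scanner. Polyhistidine- and DsRed-tagged transcription factors (N-terminal fusions) from E. coli BL21-CodonPlus were purified on Ni–NTA and applied at 200 nM for 1 h at 25 °C to a double-stranded, BSA-blocked custom Agilent array in buffer with 50 µM zinc acetate.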
For “GACATCTGGAGGCGTCATGCAAGATGTCACATCCATAGAACGGAGTCACCTAGTGCAG”, the binding signal is 3940 fluorescence intensity (a.u.). For “AGACCCAAGTCACTCTCTCCGCTCCAGTCTCCACTCTCCACGGAGTCACCTAGTGCAG” the value was 23100 fluorescence intensity (a.u.). The same measure for “CACATAAATAATAATAAAATGTGGGACCCACGTGGGCCCCCGGAGTCACCTAGTGCAG”: 10400 fluorescence intensity (a.u.); for “ATCTCCATCTGGCGAGCAGAGGCCGGGGAGGGAGGGGCGCCGGAGTCACCTAGTGCAG”: 3870 fluorescence intensity (a.u.). The same measure for “CATAGTTGACTTCCAAGGCAAGACAGATGAGATATGCATTCGGAGTCACCTAGTGCAG”: 45500 fluorescence intensity (a.u.); for “GAGAAAGGGTGTTGACGTGGCATCCTGACATGTGGGGTCCCGGAGTCACCTAGTGCAG”: 15100 fluorescence intensity (a.u.).

Regarding “CTGTAGCAAATTAGAAGCAAAAGTGTTAGTTCAAATTGTGCGGAGTCACCTAGTGCAG”, the binding signal is 3320 fluorescence intensity (a.u.). For “TGTGATTGTATTGGTTACTAGAGTAGTATTTAGTAGAGATCGGAGTCACCTAGTGCAG” the value was 42200 fluorescence intensity (a.u.); for “ATTTAACTGCATAGAAGTGTATAAGTAAAATAATTTATTCCGGAGTCACCTAGTGCAG”, 4320 fluorescence intensity (a.u.). For “AAGGGCAGCTCAGTCATGGCTGCCACGAGGACAGATGTGGCGGAGTCACCTAGTGCAG” the value was 4760 fluorescence intensity (a.u.); for “TAGAATTGTCAAGTCAATGCCACGTGGGACAAAGACCTAGCGGAGTCACCTAGTGCAG”, 17900 fluorescence intensity (a.u.).

Turning to “CGAATCTTTTGAGCCTAATTAATCTATCATTAGCACATGTCGGAGTCACCTAGTGCAG”, the binding signal is 3170 fluorescence intensity (a.u.).

Take “ATAATGCTGACTGAACTGCCATGTGTACGCCACGTAGACCCGGAGTCACCTAGTGCAG”: the binding signal was 27600 fluorescence intensity (a.u.). For the sequence “CGTCGTCGCCGCCGCCGCCCTCTGCGTCGACGCTGCGGCACGGAGTCACCTAGTGCAG”, the binding signal is 3220 fluorescence intensity (a.u.). For “CCTACACTGAAGTTAAGCAGATCTTCCAGGCCTCGTGTTTCGGAGTCACCTAGTGCAG” the value was 43800 fluorescence intensity (a.u.).

Regarding “CATAGCCTTTTGCATATGCGTCAAGCGTCTATACGATTCGCGGAGTCACCTAGTGCAG”, the binding signal was 3900 fluorescence intensity (a.u.).

In the case of “GGGCCTCCCCTCCTCCCTTCGCTGGCGAGAGGACGGAGACCGGAGTCACCTAGTGCAG”, the binding signal is 3400 fluorescence intensity (a.u.). Turning to “CGTGGTGGACGGCCTCGACGAGGCGATCTGCCCGGTGGCGCGGAGTCACCTAGTGCAG”, the binding signal is 3240 fluorescence intensity (a.u.). For “GCATATGGGGCATATATACGTACATGACTGAATCATCGTTCGGAGTCACCTAGTGCAG” the value was 3250 fluorescence intensity (a.u.); for “TGGGGCCGTGAGGCCACGTGCCCGGCATGCCACGGTGGAGCGGAGTCACCTAGTGCAG”, 10000 fluorescence intensity (a.u.); for “TATGACTAATCATGGACTAATTAGGCTCAAAAGATTCGTCCGGAGTCACCTAGTGCAG”, 33200 fluorescence intensity (a.u.).

Consider “GCACCAGCGGTCCTCAAACTTGTAAGGGTGTGTCATCTAGCGGAGTCACCTAGTGCAG”, for which the binding signal is 3660 fluorescence intensity (a.u.).

Take “GGGGTGCTTCACAAATCCCCTTGCGTACATGAGGTGTTTTCGGAGTCACCTAGTGCAG”: the binding signal is 3320 fluorescence intensity (a.u.).

For the sequence “AACTGCAGCAATATCACTCCCTCCAAATCAGCACATGCATCGGAGTCACCTAGTGCAG”, the binding signal is 3560 fluorescence intensity (a.u.). The same measure for “CCGATCTCCACCACCACCACCACCACGCGGGCGCGCGCACCGGAGTCACCTAGTGCAG”: 4580 fluorescence intensity (a.u.); for “CGCCTTATCCTCCCGCCTTTTCACGTCCCGCCACGCCGACCGGAGTCACCTAGTGCAG”: 4060 fluorescence intensity (a.u.).

Take “TTAGGCCTCTCACAGTGCTCTTAGCTGGACCGGTGCTACACGGAGTCACCTAGTGCAG”: the binding signal is 3920 fluorescence intensity (a.u.). The same measure for “TTAGCTTCACAGTTCACTGTAGCGTCTAGAAGAGGAACAGCGGAGTCACCTAGTGCAG”: 63300 fluorescence intensity (a.u.).

In the case of “TTTCTTTGGTTCAGCTGAACCATTATTTGTTGTTTTACTTCGGAGTCACCTAGTGCAG”, the binding signal is 40700 fluorescence intensity (a.u.).

For the sequence “TTGTGTGCATTTCGGCATTTGGCTACAAGATTCTTGCAGTCGGAGTCACCTAGTGCAG”, the binding signal was 39600 fluorescence intensity (a.u.). Turning to “CGTTGGGCTCAAGGGGAGGGATATCTATCTAACAGTAACACGGAGTCACCTAGTGCAG”, the binding signal was 4110 fluorescence intensity (a.u.). Regarding “CAACAAATTTAAATTTATAGACGTCACCATACTGAAGGCGCGGAGTCACCTAGTGCAG”, the binding signal is 5460 fluorescence intensity (a.u.). For “TTTGACATAGATGTGTTCCTCTAATGACATAGATGTGTTCCGGAGTCACCTAGTGCAG” the value was 3230 fluorescence intensity (a.u.); for “AATCAATACAAAGTCTGAAAGCCATTATGGTGGCAGTAATCGGAGTCACCTAGTGCAG”, 61300 fluorescence intensity (a.u.). The same measure for “TGGTAACTAAACTGCCATGTCAGGGACAGATCGACCAGTGCGGAGTCACCTAGTGCAG”: 5160 fluorescence intensity (a.u.); for “CTAGAAGTTACCAAGGTACCAGAGCAGACACCTAAGCAGCCGGAGTCACCTAGTGCAG”: 3370 fluorescence intensity (a.u.). For “TAGCAAGAGACCTTGTTGAGCATGTCATCAATGTCAAGTGCGGAGTCACCTAGTGCAG” the value was 4150 fluorescence intensity (a.u.); for “CAAATAGAACATAGCCATACGAAATGACTCACTAACCTCTCGGAGTCACCTAGTGCAG”, 4910 fluorescence intensity (a.u.); for “GAAGCCCTAGCCTAGGAGTGAGAGGTCCCACGTCTTCCCCCGGAGTCACCTAGTGCAG”, 3780 fluorescence intensity (a.u.).

With “GTTCCCTTTGTATTTCACACCTTGAGATGGTGACTGATCCCGGAGTCACCTAGTGCAG”, the binding signal is 3940 fluorescence intensity (a.u.). For “CGGTTGAATTGTTCTTGGCATCATCGGGTGTAACCGTGTACGGAGTCACCTAGTGCAG” the value was 3350 fluorescence intensity (a.u.); for “TGAGTGAATACACAGTACTATGACGACGATAAGGTTGGGGCGGAGTCACCTAGTGCAG”, 32700 fluorescence intensity (a.u.); for “TGGCGCGACTGCTCGGGTCACCATAAATACGGGTAGGTGGCGGAGTCACCTAGTGCAG”, 3940 fluorescence intensity (a.u.). For “GATAAAGGTCTCTATTTGCATGACATATATCGTTACTATACGGAGTCACCTAGTGCAG”, the binding signal is 3570 fluorescence intensity (a.u.).

Turning to “GTTTTCGCTTGTACTTCACAGGCTGATCACGGTCAGTACTCGGAGTCACCTAGTGCAG”, the binding signal was 48700 fluorescence intensity (a.u.). The same measure for “GAGGGGTTACGCGTTAGGCGCTGCCACGTGTATCGATCGGCGGAGTCACCTAGTGCAG”: 21900 fluorescence intensity (a.u.); for “CGAGGATTTGAGATCTGAGATGGCACGGACACTAGACAACCGGAGTCACCTAGTGCAG”: 3440 fluorescence intensity (a.u.). Turning to “GGGAACATTGTGTGCCAAAATTGACTCACGAATATACAAGCGGAGTCACCTAGTGCAG”, the binding signal was 3340 fluorescence intensity (a.u.). For “TATTTCTTCACCTTTAGTCATGTCACCTCTCACTTCACACCGGAGTCACCTAGTGCAG” the value was 5120 fluorescence intensity (a.u.); for “CACCCAAGAACCGGTGGTATTCTTTGGACACGAGAACTTTCGGAGTCACCTAGTGCAG”, 39100 fluorescence intensity (a.u.); for “CTTCTTCGGGCCTTCTTTCAGAACTTTGGGTGGGCCTCACCGGAGTCACCTAGTGCAG”, 64300 fluorescence intensity (a.u.). For “TTCTTTGGTGGGTGCCACGTAGGAGAAACCCAGCAGGAGTCGGAGTCACCTAGTGCAG” the value was 12000 fluorescence intensity (a.u.); for “TAAACTTCGGTGGCATGTCATCATCTTCAAACTCATCTTTCGGAGTCACCTAGTGCAG”, 4670 fluorescence intensity (a.u.); for “CTTTCTTTCTTTCTTTGTGCCCAACTCTGACACGACTCACCGGAGTCACCTAGTGCAG”, 5180 fluorescence intensity (a.u.).
